Holding throughout (experiment): DAPPL (digital affinity profiling via proximity ligation, sequencing); 10 mM Tris-HCl pH 7.5, 50 mM NaCl, 1 mM DTT, 4% glycerol, room temperature, 30 min; GST-TFs on glutathione beads, 16-mer random dsDNA library, 0.1% formaldehyde crosslink after washing; high values mean tight binding
Assay [1] deals with T1, FEV (Homo sapiens, UniProt Q99581 1-238).
T1 sequence: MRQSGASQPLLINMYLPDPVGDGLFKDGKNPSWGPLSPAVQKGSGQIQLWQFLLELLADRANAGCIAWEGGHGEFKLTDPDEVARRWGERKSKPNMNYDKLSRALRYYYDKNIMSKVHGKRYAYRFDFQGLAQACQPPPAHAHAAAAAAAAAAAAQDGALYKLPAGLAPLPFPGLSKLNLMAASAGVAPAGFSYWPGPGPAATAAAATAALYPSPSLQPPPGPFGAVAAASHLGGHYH
As to conditions: protein: recombinant; tags: N-terminal GST; dsDNA, one strand shown. The essentials: (§1)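 Binding signal is given per hexamer as its read frequency for a factor divided by its frequency in the tag-only sample. GST-fused human transcription factors were expressed in yeast, captured on glutathione beads, barcoded with DNA and pooled with that sample, then incubated with 200 nmole of a 16-mer random double-stranded DNA library in Tris/NaCl/DTT/glycerol buffer for 30 min at room temperature. The pools were then washed, crosslinked, proximity-ligated, amplified by PCR and sequenced on an Illumina NextSeq500.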

The target of assay [2] is ETV5 (Homo sapiens, UniProt P41161 1-510). As to conditions: protein: recombinant; tags: N-terminal GST; dsDNA, one strand shown. In outline: as §1
Chain of ETV5 (P41161 whole entry): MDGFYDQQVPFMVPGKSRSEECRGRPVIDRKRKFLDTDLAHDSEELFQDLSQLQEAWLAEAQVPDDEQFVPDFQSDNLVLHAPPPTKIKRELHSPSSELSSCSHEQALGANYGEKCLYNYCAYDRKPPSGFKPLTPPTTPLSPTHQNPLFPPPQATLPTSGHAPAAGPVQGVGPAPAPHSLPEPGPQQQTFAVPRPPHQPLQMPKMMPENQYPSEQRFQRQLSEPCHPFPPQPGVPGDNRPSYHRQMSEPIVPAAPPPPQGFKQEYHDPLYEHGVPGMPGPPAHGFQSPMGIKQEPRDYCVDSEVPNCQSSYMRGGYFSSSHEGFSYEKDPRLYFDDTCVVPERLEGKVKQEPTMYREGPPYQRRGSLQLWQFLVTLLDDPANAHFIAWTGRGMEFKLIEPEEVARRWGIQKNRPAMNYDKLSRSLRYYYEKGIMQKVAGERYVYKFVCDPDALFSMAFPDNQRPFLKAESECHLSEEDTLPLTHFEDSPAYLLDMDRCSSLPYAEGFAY
For assay [3], the target named is HSF1 (Homo sapiens, UniProt Q00613 1-529). As to conditions: protein: recombinant; tags: N-terminal GST; chain copies: 3; dsDNA, one strand shown. The essentials: as §1
Chain of HSF1 (Q00613 whole entry): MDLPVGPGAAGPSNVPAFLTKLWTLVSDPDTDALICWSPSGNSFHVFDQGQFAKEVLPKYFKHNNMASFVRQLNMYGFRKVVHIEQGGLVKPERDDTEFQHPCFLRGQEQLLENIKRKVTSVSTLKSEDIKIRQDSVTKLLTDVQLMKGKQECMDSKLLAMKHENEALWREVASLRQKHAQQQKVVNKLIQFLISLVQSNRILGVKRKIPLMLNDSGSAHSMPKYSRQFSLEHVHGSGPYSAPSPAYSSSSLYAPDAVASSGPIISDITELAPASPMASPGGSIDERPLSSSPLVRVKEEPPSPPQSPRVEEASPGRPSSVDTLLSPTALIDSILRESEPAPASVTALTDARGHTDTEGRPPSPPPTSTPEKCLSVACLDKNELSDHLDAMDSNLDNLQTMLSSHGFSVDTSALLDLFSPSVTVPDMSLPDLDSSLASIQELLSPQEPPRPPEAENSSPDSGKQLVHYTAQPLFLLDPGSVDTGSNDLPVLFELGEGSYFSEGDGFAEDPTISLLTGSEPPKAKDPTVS
For assay [4], the target named is T2, SPIC (Homo sapiens, UniProt Q8N5J4 1-248).
T2 sequence: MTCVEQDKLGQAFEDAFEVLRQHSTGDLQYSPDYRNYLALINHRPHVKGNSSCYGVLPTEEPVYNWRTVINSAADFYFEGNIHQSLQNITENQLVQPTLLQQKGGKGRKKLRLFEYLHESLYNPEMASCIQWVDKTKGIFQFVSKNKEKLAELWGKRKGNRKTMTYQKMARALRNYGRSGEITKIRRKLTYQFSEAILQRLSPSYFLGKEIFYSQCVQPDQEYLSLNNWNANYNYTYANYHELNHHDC
The following applies: protein: recombinant; tags: N-terminal GST; dsDNA, one strand shown. The essentials: as §1

The target of assay [5] is ELF4 (Homo sapiens, UniProt Q99607 1-663). As to conditions: protein: recombinant; tags: N-terminal GST; dsDNA, one strand shown. In outline: as §1
Chain of ELF4 (Q99607 whole entry): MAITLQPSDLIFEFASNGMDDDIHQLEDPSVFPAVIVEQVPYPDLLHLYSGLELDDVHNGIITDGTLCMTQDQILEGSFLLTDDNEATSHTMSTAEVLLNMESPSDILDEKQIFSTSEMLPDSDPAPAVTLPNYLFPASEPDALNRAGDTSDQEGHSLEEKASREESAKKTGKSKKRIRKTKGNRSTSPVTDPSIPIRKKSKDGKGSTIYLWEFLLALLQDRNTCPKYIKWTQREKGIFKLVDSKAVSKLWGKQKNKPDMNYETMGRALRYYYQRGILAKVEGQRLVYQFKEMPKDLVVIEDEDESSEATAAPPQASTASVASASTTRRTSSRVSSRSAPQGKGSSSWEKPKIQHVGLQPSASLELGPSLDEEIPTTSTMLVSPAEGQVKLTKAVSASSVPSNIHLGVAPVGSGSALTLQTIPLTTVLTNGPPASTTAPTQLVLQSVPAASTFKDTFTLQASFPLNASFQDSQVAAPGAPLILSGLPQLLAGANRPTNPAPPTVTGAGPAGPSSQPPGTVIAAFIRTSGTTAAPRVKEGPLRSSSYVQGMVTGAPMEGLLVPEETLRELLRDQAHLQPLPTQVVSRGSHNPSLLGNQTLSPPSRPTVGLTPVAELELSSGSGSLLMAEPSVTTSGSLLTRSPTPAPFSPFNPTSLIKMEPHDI
The target of assay [6] is T3, ELK4 (Homo sapiens, UniProt P28324-2 1-405).
T3 sequence: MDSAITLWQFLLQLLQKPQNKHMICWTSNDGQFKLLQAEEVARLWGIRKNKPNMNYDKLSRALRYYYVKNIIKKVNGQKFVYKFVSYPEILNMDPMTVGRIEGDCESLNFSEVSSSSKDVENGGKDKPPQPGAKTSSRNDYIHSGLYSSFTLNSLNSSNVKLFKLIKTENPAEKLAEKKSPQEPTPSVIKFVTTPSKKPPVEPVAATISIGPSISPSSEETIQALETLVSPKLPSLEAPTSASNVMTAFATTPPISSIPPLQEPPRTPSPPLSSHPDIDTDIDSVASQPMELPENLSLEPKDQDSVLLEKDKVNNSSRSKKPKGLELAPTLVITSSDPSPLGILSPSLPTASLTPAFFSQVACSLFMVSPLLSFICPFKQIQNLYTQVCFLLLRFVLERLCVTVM
The following applies: protein: recombinant; tags: N-terminal GST; dsDNA, one strand shown. In outline: as §1

Assay [7] deals with T4, ETV2 (Homo sapiens, UniProt O00321 1-342).
T4 sequence: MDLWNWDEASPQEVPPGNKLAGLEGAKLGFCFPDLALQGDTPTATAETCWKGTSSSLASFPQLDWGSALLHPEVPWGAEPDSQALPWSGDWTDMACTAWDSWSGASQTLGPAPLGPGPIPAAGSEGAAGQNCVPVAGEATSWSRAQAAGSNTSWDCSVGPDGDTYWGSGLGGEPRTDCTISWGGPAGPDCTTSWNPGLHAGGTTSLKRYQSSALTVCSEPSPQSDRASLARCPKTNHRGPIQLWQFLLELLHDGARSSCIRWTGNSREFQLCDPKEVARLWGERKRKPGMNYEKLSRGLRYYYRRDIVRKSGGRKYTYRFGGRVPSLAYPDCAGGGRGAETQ
As to conditions: protein: recombinant; tags: N-terminal GST; dsDNA, one strand shown. The essentials: as §1

The target in assay [8] is T5, ELF3 (Homo sapiens, UniProt P78545 1-371).
T5 sequence: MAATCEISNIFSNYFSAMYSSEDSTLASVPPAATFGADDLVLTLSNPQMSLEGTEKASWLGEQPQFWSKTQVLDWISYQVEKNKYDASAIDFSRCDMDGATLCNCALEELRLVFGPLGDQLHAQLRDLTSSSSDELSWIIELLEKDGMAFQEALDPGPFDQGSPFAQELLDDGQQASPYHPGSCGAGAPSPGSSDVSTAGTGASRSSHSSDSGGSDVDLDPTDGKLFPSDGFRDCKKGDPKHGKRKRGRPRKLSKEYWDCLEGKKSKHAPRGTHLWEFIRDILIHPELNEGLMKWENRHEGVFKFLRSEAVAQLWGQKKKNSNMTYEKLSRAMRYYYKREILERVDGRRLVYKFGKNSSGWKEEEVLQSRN
The following applies: protein: recombinant; tags: N-terminal GST; dsDNA, one strand shown. In outline:
as §1

Assay [9] deals with CRX (Homo sapiens, UniProt O43186 1-299). As to conditions: protein: recombinant; tags: N-terminal GST; dsDNA, one strand shown. The essentials:
as §1

Assay [10] deals with ETV1 (Homo sapiens, UniProt P50549 1-477). As to conditions: protein: recombinant; tags: N-terminal GST; dsDNA, one strand shown. The essentials:
as §1

In assay [11] the target is T6, ERF (Homo sapiens, UniProt P50548 1-548).
T6 sequence: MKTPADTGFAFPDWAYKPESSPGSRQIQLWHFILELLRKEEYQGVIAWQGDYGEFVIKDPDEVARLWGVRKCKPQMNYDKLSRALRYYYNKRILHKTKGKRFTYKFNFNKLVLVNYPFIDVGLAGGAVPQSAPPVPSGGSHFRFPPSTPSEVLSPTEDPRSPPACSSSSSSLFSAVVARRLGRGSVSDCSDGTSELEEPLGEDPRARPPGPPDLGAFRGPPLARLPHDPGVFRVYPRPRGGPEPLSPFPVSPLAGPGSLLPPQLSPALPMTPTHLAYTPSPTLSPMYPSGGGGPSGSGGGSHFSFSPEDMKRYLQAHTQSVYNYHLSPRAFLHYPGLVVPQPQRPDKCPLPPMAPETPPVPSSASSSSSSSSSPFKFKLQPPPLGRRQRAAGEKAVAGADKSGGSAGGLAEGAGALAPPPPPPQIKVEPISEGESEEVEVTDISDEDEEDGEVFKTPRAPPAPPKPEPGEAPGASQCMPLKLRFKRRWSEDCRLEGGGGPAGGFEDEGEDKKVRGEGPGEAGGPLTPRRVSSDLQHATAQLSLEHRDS
The following applies: protein: recombinant; tags: N-terminal GST; dsDNA, one strand shown. The essentials: as §1

The target of assay [12] is T7, ETV3L (Homo sapiens, UniProt Q6ZN32 1-361).
T7 sequence: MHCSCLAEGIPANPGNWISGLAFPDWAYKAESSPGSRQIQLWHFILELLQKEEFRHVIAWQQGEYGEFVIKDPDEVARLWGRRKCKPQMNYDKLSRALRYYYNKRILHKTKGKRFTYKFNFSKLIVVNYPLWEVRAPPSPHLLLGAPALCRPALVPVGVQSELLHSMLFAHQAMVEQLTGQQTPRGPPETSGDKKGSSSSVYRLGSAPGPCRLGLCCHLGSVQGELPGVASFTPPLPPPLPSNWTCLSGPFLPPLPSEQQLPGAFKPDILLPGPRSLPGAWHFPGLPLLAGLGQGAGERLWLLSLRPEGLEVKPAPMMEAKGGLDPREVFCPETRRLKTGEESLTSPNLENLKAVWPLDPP
The following applies: protein: recombinant; tags: N-terminal GST; dsDNA, one strand shown. In outline: as §1

The target in assay [13] is T8, ETS2 (Homo sapiens, UniProt P15036 1-469).
T8 sequence: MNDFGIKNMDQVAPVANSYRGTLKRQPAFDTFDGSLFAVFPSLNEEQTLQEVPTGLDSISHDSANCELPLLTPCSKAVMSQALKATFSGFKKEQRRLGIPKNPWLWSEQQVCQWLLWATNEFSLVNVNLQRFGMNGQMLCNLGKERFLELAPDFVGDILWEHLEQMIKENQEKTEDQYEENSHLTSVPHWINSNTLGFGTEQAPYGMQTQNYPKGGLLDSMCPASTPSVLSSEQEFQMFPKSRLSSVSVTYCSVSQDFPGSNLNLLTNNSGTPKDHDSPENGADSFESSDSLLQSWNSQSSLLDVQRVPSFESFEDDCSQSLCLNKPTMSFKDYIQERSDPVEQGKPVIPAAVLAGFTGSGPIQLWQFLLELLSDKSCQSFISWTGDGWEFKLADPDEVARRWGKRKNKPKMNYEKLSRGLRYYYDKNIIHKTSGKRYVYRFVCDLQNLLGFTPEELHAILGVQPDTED
As to conditions: protein: recombinant; tags: N-terminal GST; dsDNA, one strand shown. The essentials: as §1

Assay [14] has as its target T9, SPDEF (Homo sapiens, UniProt O95238 1-335).
T9 sequence: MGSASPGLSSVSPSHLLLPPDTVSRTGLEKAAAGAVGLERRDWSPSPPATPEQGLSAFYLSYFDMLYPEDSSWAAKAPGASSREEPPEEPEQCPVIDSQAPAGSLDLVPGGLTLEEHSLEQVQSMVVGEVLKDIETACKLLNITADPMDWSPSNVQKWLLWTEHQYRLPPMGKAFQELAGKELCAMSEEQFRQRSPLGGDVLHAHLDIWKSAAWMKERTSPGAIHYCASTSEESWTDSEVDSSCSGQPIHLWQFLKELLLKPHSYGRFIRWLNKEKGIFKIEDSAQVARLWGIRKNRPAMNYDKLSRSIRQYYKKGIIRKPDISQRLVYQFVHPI
As to conditions: protein: recombinant; tags: N-terminal GST; dsDNA, one strand shown. In outline: as §1

The target of assay [15] is T10, ETV7 (Homo sapiens, UniProt Q9Y603 1-341).
T10 sequence: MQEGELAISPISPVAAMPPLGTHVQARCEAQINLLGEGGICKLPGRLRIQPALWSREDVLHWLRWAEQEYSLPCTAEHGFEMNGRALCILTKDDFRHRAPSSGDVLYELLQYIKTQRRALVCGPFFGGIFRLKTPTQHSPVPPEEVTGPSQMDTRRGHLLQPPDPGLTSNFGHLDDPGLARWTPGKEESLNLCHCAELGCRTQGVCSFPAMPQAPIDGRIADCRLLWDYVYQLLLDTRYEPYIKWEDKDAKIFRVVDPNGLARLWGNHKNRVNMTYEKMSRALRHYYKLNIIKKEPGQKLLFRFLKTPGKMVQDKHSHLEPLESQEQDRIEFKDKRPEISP
As to conditions: protein: recombinant; tags: N-terminal GST; dsDNA, one strand shown. The essentials:
as §1

Assay [16] concerns the target T11, ELF5 (Homo sapiens, UniProt Q9UKW6-2 1-255).
T11 sequence: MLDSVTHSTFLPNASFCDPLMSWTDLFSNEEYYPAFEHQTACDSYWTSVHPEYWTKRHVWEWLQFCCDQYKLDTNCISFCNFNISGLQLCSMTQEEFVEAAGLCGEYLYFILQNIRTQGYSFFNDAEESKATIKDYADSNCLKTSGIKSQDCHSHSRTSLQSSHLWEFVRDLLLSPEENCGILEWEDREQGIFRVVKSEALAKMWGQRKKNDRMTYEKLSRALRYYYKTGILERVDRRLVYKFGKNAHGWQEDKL
The following applies: protein: recombinant; tags: N-terminal GST; dsDNA, one strand shown. In outline:
as §1

In assay [17] the target is T12, ETV3 (Homo sapiens, UniProt P41162-2 1-143).
T12 sequence: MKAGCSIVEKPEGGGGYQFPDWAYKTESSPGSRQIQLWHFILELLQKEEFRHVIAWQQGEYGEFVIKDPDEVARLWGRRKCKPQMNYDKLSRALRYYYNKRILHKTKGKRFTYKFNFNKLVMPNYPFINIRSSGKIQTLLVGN
The following applies: protein: recombinant; tags: N-terminal GST; dsDNA, one strand shown. In outline: as §1

In assay [18] the target is ETV6 (Homo sapiens, UniProt P41212 1-452). The following applies: protein: recombinant; tags: N-terminal GST; dsDNA, one strand shown. The essentials: as §1
Chain of ETV6 (P41212 whole entry): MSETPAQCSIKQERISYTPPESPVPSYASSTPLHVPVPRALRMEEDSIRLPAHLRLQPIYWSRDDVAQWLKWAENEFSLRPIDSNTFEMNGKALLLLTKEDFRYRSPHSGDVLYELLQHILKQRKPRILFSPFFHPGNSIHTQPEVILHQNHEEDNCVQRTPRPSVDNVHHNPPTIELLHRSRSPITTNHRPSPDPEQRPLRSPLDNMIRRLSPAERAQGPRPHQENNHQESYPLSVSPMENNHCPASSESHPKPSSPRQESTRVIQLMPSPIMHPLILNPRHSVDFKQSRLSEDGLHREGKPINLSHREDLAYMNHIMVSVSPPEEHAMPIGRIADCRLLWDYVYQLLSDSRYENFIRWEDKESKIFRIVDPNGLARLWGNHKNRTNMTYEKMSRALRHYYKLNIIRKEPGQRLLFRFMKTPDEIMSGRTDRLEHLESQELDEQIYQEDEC

Chain of ETV1 (P50549 whole entry): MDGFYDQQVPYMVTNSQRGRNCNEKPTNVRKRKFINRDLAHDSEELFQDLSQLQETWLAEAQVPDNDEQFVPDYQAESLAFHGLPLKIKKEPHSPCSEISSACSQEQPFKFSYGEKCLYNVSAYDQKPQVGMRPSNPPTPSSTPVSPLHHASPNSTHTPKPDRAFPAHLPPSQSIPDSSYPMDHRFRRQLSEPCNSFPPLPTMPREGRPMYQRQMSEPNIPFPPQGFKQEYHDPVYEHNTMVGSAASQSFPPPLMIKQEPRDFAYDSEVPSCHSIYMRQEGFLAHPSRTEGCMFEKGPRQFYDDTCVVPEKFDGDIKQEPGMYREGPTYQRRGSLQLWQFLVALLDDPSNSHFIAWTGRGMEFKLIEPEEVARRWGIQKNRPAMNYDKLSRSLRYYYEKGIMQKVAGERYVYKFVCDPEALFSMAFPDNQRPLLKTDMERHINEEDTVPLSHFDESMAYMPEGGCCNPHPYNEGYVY
Chain of CRX (O43186 whole entry): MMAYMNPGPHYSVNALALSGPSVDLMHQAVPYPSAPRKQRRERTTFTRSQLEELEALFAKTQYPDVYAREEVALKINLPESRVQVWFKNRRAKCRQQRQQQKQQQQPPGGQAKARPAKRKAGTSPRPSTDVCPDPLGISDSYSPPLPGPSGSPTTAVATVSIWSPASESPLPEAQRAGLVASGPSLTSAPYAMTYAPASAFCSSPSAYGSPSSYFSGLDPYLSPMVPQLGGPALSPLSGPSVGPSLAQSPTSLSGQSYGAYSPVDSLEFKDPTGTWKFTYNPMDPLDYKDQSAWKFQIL

In the case of GAACAA, the binding signal in assay [1] is 1.11 fold enrichment (6-mer frequency, TF over GST control); in assay [2] it was 1.18 fold enrichment (6-mer frequency, TF over GST control); in [3], 1.5 fold enrichment (6-mer frequency, TF over GST control); in assay [4] it was 1.23 fold enrichment (6-mer frequency, TF over GST control); in [5], 1.2 fold enrichment (6-mer frequency, TF over GST control); in [6] it was 1.16 fold enrichment (6-mer frequency, TF over GST control). For the same sequence, the binding signal in [7] is 1.28 fold enrichment (6-mer frequency, TF over GST control); in assay [8], 1.22 fold enrichment (6-mer frequency, TF over GST control); in [9], 1.06 fold enrichment (6-mer frequency, TF over GST control); in [10], 1.21 fold enrichment (6-mer frequency, TF over GST control); in assay [11], 1.24 fold enrichment (6-mer frequency, TF over GST control); in assay [12], 1.2 fold enrichment (6-mer frequency, TF over GST control). In addition, the binding signal was 1.22 fold enrichment (6-mer frequency, TF over GST control) in [13]; 1.14 fold enrichment (6-mer frequency, TF over GST control) in assay [14]; 1.17 fold enrichment (6-mer frequency, TF over GST control) in assay [15]; 1.23 fold enrichment (6-mer frequency, TF over GST control) in assay [16]; 1.18 fold enrichment (6-mer frequency, TF over GST control) in assay [17]; 1.25 fold enrichment (6-mer frequency, TF over GST control) in assay [18].

The values above are taken from article PMC7862700, “An all-to-all approach to the identification of sequence-specific readers for epigenetic DNA modifications on cytosine”.
